Test [1] has as its target Acetylcholinesterase (Homo sapiens) (UniProt P22303). In words: Acetylcholinesterase (AChE) small molecule antagonists: colormetric cell-based qHTS assay (AID 1347395). Note: nearly all actives have a fitted effect of over 30% in size. Note: potency is the fitted concentration of half-maximal effect. In outline: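 Neuroblastoma line SH-SY5Y supplied the enzyme; cells were preincubated with compound for 30 min at 37 C and 5% CO2. Acetylthiocholine with DTNB was then added for 90 min at 37 C, and thiocholine was measured by colour.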

Test [2] has the same target. In words: Acetylcholinesterase (AChE) small molecule antagonists: enzyme-based qHTS assay (AID 1347397). Note: nearly all actives have a fitted effect of over 55% in size. The note with it: Potency: AChE enzyme activity inhibition; outcome: AChE enzyme activity inhibition. The essentials:
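Tox21 library chemicals are tested in qHTS format against recombinant human AChE. The enzyme, dispensed at 50 mU/mL, sits with compound for 30 min at room temperature. A DTNB–acetylthiocholine cocktail follows, and colour is read after 10 min.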

The target is the same in test [3]. In words: Acetylcholinesterase (AChE) small molecule antagonists: fluorescence cell-based qHTS assay (AID 1347398). Note: nearly all actives have a fitted effect of over 50% in size. Note: potency is the fitted concentration of half-maximal effect. The settings on record: Potency: AChE activity; outcome: AChE activity. In outline: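 Cellular AChE inhibition: SH-SY5Y cells treated with test chemical for 30 min at 37 C, then acetylthiocholine hydrolysis followed over 40 min at room temperature via thiocholine-reactive Thiolite Green fluorescence (490/520 nm).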

Test [4] shares this target. The test is described as follows: Acetylcholinesterase (AChE) small molecule antagonists: enzyme-based qHTS assay with human liver microsomes (AID 1347399). Note: nearly all actives have a fitted effect of over 60% in size. The note with it: Potency: qHTS inhibition; outcome: qHTS inhibition. The essentials: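 Recombinant human AChE (50 mU/mL in the enzyme mix) and human liver microsomes (0.25 mg/mL final) were preincubated with compound and NADPH (0.25 mg/mL final) for 30 min at 37 C. Acetylthiocholine/DTNB was then added; thiocholine was read colorimetrically after 10 min at room temperature.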

Records with an inconclusive call do not appear. Calls of active or inactive are those of the source. Calls come from the whole dose curve.

Sequence of Acetylcholinesterase (Homo sapiens) (P22303 whole entry, looked up): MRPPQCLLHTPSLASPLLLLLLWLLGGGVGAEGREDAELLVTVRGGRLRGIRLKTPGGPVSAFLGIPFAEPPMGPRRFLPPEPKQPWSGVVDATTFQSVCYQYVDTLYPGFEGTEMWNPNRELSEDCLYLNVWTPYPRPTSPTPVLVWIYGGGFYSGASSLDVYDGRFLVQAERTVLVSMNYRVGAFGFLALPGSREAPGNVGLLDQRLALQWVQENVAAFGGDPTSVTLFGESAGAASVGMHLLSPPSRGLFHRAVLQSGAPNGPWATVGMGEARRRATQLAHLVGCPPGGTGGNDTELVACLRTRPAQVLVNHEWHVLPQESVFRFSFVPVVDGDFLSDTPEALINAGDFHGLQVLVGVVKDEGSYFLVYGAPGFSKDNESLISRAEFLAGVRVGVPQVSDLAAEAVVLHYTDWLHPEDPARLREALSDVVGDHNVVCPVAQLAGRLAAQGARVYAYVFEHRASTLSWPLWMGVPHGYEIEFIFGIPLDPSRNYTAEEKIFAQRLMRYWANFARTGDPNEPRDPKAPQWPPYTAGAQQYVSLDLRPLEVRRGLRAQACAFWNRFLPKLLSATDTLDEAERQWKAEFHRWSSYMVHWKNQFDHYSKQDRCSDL

For the molecule `CC(Cl)C(Cl)Cl` (stereo not given), the Potency entry in test [1], in test [2], in test [3] and in test [4] was “inactive” in each case.
On to `CC(C)=CCCC(C)CC(=O)O` (stereo not given), for which the Potency entry in test [1], in test [2], in test [3] and in test [4] was “inactive” throughout.
As to `NC(Cc1c[nH]c2ccccc12)C(=O)O` (stereo not given), the Potency entry in test [1], in test [2], in test [3] and in test [4] was “inactive” throughout.
Regarding `O=C1CCCC(=O)O1`, the Potency result in test [1], in test [2], in test [3] and in test [4] was “inactive” in each case.
As to `CC1CCC(C(C)C)C(O)C1` (stereo not given), the Potency result in test [1], in test [2], in test [3] and in test [4] was “inactive” each time.
For the molecule `CC/C=C\C#N`, the Potency entry in test [1], in test [2], in test [3] and in test [4] was “inactive” each time.
With `CC(O)(P(=O)(O)O)P(=O)(O)O`, the Potency result in test [1], in test [2], in test [3] and in test [4] was “inactive” throughout.
On to `O=C(Nc1ccccc1SSc1ccccc1NC(=O)c1ccccc1)c1ccccc1`, for which the Potency entry in test [1], in test [2], in test [3] and in test [4] was “inactive” in each case.
In the case of `CCn1ccnc1CC1COc2ccccc2O1` (stereo not given), the Potency entry in test [1], in test [2], in test [3] and in test [4] was “inactive” each time.
For the molecule `C=C1CC/C=C(\C)CC[C@@H]2[C@@H]1CC2(C)C`, the Potency entry in test [1], in test [2], in test [3] and in test [4] was “inactive” throughout.
As for `ICCc1ccccc1`, the Potency entry in test [1], in test [2], in test [3] and in test [4] was “inactive” throughout.
Take `CCCCCCCC/C=C\CCCCCCCCOCCO`: the Potency entry in test [1], in test [2], in test [3] and in test [4] was “inactive” throughout.
For `O=C(c1ccc(O)c(O)c1)c1ccc(O)cc1O`, the Potency entry in test [1], in test [2], in test [3] and in test [4] was “inactive” throughout.
On to `O=C(O)c1ccc(C(=O)O)cc1`, for which the Potency entry in test [1], in test [2], in test [3] and in test [4] was “inactive” each time.
Turning to `CCOC(=O)c1cccc(N)c1`, the molecule was called inactive in test [1], in test [2], in test [3] and in test [4].
Consider `CC[C@H]1OC(=O)[C@H](C)[C@@H](O[C@H]2C[C@@](C)(OC)[C@@H](O)[C@H](C)O2)[C@H](C)[C@@H](O[C@@H]2O[C@H](C)C[C@H](N(C)C)[C@H]2O)[C@](C)(O)C[C@@H](C)CN(C)[C@H](C)[C@@H](O)[C@]1(C)O`, for which the Potency result in test [1], in test [2], in test [3] and in test [4] was “inactive” throughout.
With `CCCC(=O)O[C@]1(C(=O)CO)CC[C@H]2[C@@H]3CCC4=CC(=O)CC[C@]4(C)[C@H]3[C@@H](O)C[C@@]21C`, the Potency entry in test [1], in test [2], in test [3] and in test [4] was “inactive” in each case.
As for `Nc1ccc([N+](=O)[O-])c(C(F)(F)F)c1`, the Potency result in test [1], in test [2], in test [3] and in test [4] was “inactive” in each case.
`NC(=S)NNC(N)=S`: the Potency result in test [1], in test [2], in test [3] and in test [4] was “inactive” each time.
For the molecule `C=CCOCC(O)CCl` (stereo not given), the Potency result in test [1], in test [2], in test [3] and in test [4] was “inactive” throughout.
Regarding `CN1CN(C)CN(C)C1`, the Potency entry in test [1], in test [2], in test [3] and in test [4] was “inactive” each time.
Consider `CC1=C(C)S(=O)(=O)CCS1(=O)=O`, for which the Potency result in test [1], in test [2], in test [3] and in test [4] was “inactive” each time.
For the molecule `CCn1cc(C(=O)O)c(=O)c2cc3c(cc21)OCO3`, the Potency result in test [1], in test [2], in test [3] and in test [4] was “inactive” each time.
With `CC(C)CCCCCOC(=O)CS`, the Potency entry in test [1], in test [2], in test [3] and in test [4] was “inactive” each time.
On to `C=CC(C)(C)O`, for which the Potency entry in test [1], in test [2], in test [3] and in test [4] was “inactive” throughout.
For `CC(C)(O)c1ccc(CNC(=O)c2cccnc2Oc2ccc3nonc3c2)cc1`, the Potency result in test [1], in test [2], in test [3] and in test [4] was “inactive” in each case.
As to `CCN1CCN(C(=O)N[C@@H](C(=O)N[C@@H]2C(=O)N3[C@@H]2SC(C)(C)[C@H]3C(=O)O)c2ccccc2)C(=O)C1=O`, the Potency result in test [1], in test [2], in test [3] and in test [4] was “inactive” throughout.
For the molecule `C=C(C)C(=O)OCCCCCCCCCCCCC`, the Potency result in test [1], in test [2], in test [3] and in test [4] was “inactive” in each case.
Consider `CCCCCOC(=O)COc1cc(N2C(=O)C3=C(CCCC3)C2=O)c(F)cc1Cl`, for which the Potency entry in test [1], in test [2], in test [3] and in test [4] was “inactive” each time.
`O=C(O)CCCl`: the Potency entry in test [1], in test [2], in test [3] and in test [4] was “inactive” each time.
`C/C=C/C(=O)C1=C(C)CCCC1(C)C`: the Potency entry in test [1], in test [2], in test [3] and in test [4] was “inactive” throughout.
In the case of `CCCCCCCC(=O)OCC`, the Potency result in test [1], in test [2], in test [3] and in test [4] was “inactive” in each case.
For `CCCCCCCC(=O)[O-].CCCCCCCC(=O)[O-].[Zn+2]`, the Potency result in test [1], in test [2], in test [3] and in test [4] was “inactive” throughout.
On to `COC(C)(OC)OC`, for which the Potency entry in test [1], in test [2], in test [3] and in test [4] was “inactive” each time.
With `CC=C(Cl)Cl`, the Potency entry in test [1], in test [2], in test [3] and in test [4] was “inactive” in each case.
Consider `Nc1nccs1`, for which the Potency entry in test [1], in test [2], in test [3] and in test [4] was “inactive” throughout.
Turning to `CCCCCCCCCCCCCBr`, the Potency entry in test [1], in test [2], in test [3] and in test [4] was “inactive” in each case.
For the molecule `CC(C=O)Cc1ccc(C(C)(C)C)cc1` (stereo not given), the Potency result in test [1], in test [2], in test [3] and in test [4] was “inactive” each time.
Consider `CC/C(C)=N/O`, for which the Potency result in test [1], in test [2], in test [3] and in test [4] was “inactive” each time.
As to `O=C(O)c1ccccc1-n1cc(C(=O)O)c(=O)c2cc(Nc3c(F)cc(F)cc3Cl)c(Cl)cc21`, the Potency result in test [1], in test [2], in test [3] and in test [4] was “inactive” each time.
`C=CC(=C)CCC=C(C)C`: the Potency result in test [1], in test [2], in test [3] and in test [4] was “inactive” throughout.
Consider `O=C(O)c1nc(Cl)c(Cl)c(Cl)c1Cl`, for which the Potency result in test [1], in test [2], in test [3] and in test [4] was “inactive” in each case.
As to `O=C1C(CCS(=O)c2ccccc2)C(=O)N(c2ccccc2)N1c1ccccc1` (stereo not given), the Potency entry in test [1], in test [2], in test [3] and in test [4] was “inactive” in each case.
Consider `O=C(Cl)c1c(Cl)cccc1Cl`, for which the results for the Potency in test [1] and in test [3] were 64 µM (active) and 40.4 µM (active), respectively. The Potency result in test [2] and in test [4] was “inactive” throughout.
In the case of `CC(C)(C)c1cc(CCC(=O)OCC(COC(=O)CCc2cc(C(C)(C)C)c(O)c(C(C)(C)C)c2)(COC(=O)CCc2cc(C(C)(C)C)c(O)c(C(C)(C)C)c2)COC(=O)CCc2cc(C(C)(C)C)c(O)c(C(C)(C)C)c2)cc(C(C)(C)C)c1O`, the Potency entry in test [1], in test [2], in test [3] and in test [4] was “inactive” throughout.
With `Clc1cccc(Cl)n1`, the Potency result in test [1], in test [2], in test [3] and in test [4] was “inactive” in each case.
As for `Cc1ccc2c(Cl)cc(Cl)c(O)c2n1`, the Potency entry in test [1], in test [2], in test [3] and in test [4] was “inactive” each time.
As to `C1CCSC1`, the Potency entry in test [1], in test [2], in test [3] and in test [4] was “inactive” throughout.
For `CCC(C)(C)OC`, the Potency result in test [1], in test [2], in test [3] and in test [4] was “inactive” throughout.
On to `CCCCC(CC)COCC1CO1` (stereo not given), for which the Potency entry in test [1], in test [2], in test [3] and in test [4] was “inactive” in each case.
`Oc1ccccc1F`: the Potency entry in test [1], in test [2], in test [3] and in test [4] was “inactive” throughout.
Regarding `C[C@]12C=CC(=O)C=C1CC[C@@H]1[C@@H]2[C@@H](O)C[C@@]2(C)[C@H]1CC[C@]2(O)C(=O)CO`, the Potency result in test [1], in test [2], in test [3] and in test [4] was “inactive” throughout.
`COC(=O)N[C@H](C(=O)N[C@@H](Cc1ccccc1)[C@@H](O)CN(Cc1ccc(-c2ccccn2)cc1)NC(=O)[C@@H](NC(=O)OC)C(C)(C)C)C(C)(C)C`: the Potency result in test [1], in test [2], in test [3] and in test [4] was “inactive” throughout.
With `Cc1ccc(C(=O)O)o1`, the Potency result in test [1], in test [2], in test [3] and in test [4] was “inactive” each time.
As for `CCOC(=O)NNc1ccc(N(CC)CC(C)O)nn1` (stereo not given), the Potency entry in test [1], in test [2], in test [3] and in test [4] was “inactive” throughout.
With `O=C(CCNNC(=O)c1ccncc1)NCc1ccccc1`, the Potency result in test [1], in test [2], in test [3] and in test [4] was “inactive” in each case.
For the molecule `CC1=CC(=O)c2ccccc2C1=O`, the Potency result in test [1], in test [2], in test [3] and in test [4] was “inactive” in each case.
As for `CCC(C)(CCC(C)C)C(=O)[O][Sn]([CH3])([CH3])[O]C(=O)C(C)(CC)CCC(C)C` (stereo not given), the Potency entry in test [1], in test [2], in test [3] and in test [4] was “inactive” in each case.
Turning to `c1ccc2[nH]ccc2c1`, the Potency result in test [1], in test [2], in test [3] and in test [4] was “inactive” each time.
With `CCCCCCCCCCC(=O)O`, the Potency result in test [1], in test [2], in test [3] and in test [4] was “inactive” throughout.
